# Data reported in PubChem BioAssay (Tox21).
# Results filed as inconclusive are left out. Unmarked numbers belong to inactive results. Calls of active or inactive are those of the source. Calls follow the shape of the dose curve; as a rule, active = well fitted cell-killing curve with a large enough effect in the repeat runs; inconclusive = weak or mixed curves, or effect the other way; inactive = no such curve, though single readings can be large or run the other way.
# Test: qHTS assay for small molecule activators of the heat shock response signaling pathway - cell viability counter screen (AID 743209); also: nearly all actives have a fitted effect of over 50% in size
# Conditions: HSE-bla HeLa viability, CellTiter-Glo luminescence, 5 h; series mostly up to 62.6 µM; activity change, negative = cytotoxicity: at the top concentration
# Description: U.S. Tox21 Program National Center for Advancing Translational Sciences [NCATS] NIH Chemical Genomics Center [NCGC] U.S. Environmental Protection Agency [EPA] National Institutes of Environmental Health Sciences [NIEHS] National Toxicology Program [NTP] U.S. Food and Drug Administration [FDA] Tox21 Assay Overview: Various chemicals, environmental and physiological stress conditions may lead to the activation of heat shock response/ unfolded protein response (HSR/UPR). There are three heat shock transcription factors (HSFs) (HSF-1, -2, and -4) mediating transcriptional regulation of the human HSR. To identify the compounds that activate HSR signaling, HSE-bla HeLa cell line (Invitrogen, Carlsbad, CA, USA) containing a beta-lactamase reporter gene under the control of the heat shock response elements was used to screen Tox21 10K compound library. The cytotoxicity of the Tox21 compound library against the HSE-bla HeLa cell line was tested in parallel by measuring the cell viability using CellTiter-Glo assay (Promega, Madison, WI) in the same wells.
# Tox21 Assay Protocol Summary: The CellSensor HSE-bla HeLa cells (Invitrogen, Carlsbad, CA, USA) were dispensed at 1500 cells/6uL/well into 1536-well black wall/clear bottom plates using a Multidrop combi (Thermo Fisher Scientific, Waltham, MA) dispenser. After the assay plates were incubated at 37 C and 5% CO2 overnight, 23 nL of compounds dissolved in DMSO, positive controls or DMSO only was transferred to the assay plate by a Pintool station (Kalypsys, San Diego, CA). The plates were incubated at 37 C for 5 h. After 1 uL of LiveBLAzerTM B/G FRET substrate was added using a Flying Reagent Dispenser (FRD, Beckman Coulter, Indianapolis, IN, USA), the plates were incubated at room temperature for 2.5 h, and fluorescence intensity was measured by an Envision plate reader (PerkinElmer, Shelton, CT). For cell viability readout that measures cytotoxicity, 3 ul/well of CellTiter-Glo reagent was added into the assay plates using a FRD. After 30 min incubation at room temperature, the luminescence intensity in the plates was measured using a ViewLux (PerkinElmer) plate reader.
# % is scaled to controls: 0 for no effect and ±100 for the full control effect; potency is read from the fitted curve at half-maximal effect.
Compound,"activity change, negative = cytotoxicity",Potency
CC(=O)NC1CCSC1=O (stereo not given),-1.39%,
N#Cc1cc(I)c(O)c(I)c1,-1.56%,
CN1C(=O)NC(=O)C(C)(C2=CCCCC2)C1=O (stereo not given),14.6%,
CCBr,5.25% [at 81.1 µM],
CCCN(CC1CC1)c1c([N+](=O)[O-])cc(C(F)(F)F)cc1[N+](=O)[O-],0.466%,
O=Cc1ccc(Cl)cc1Cl,-10.1% [at 81.1 µM],
CCCCCCCCOC(=O)c1ccc(C(=O)OCCCCCCCC)c(C(=O)OCCCCCCCC)c1,-1.91% [at 81.1 µM],
Cc1ccc2ccccc2c1,17%,
Oc1ccc(Cl)c(Cl)c1Cl,-27.8% [at 81.1 µM],
O=[N+]([O-])c1ccc(F)c([N+](=O)[O-])c1,-14.2% [at 81.1 µM],
O=[Se]=O,21.4%,
[CH3][Sn]([CH3])([Cl])[Cl],-31.3% [at 81.1 µM],
O=[N+]([O-])C(Br)(CO)CO,-11.1%,
COC(=O)c1cncn1C(C)c1ccccc1 (stereo not given),4.3%,
Cc1ccc(-c2c(Cl)nc(C#N)n2S(=O)(=O)N(C)C)cc1,2.62%,
CCCCN=C=O,-1.12%,
CC[C@H]1C[C@H]2[C@@H]3CCC4=CC(=O)CC[C@@H]4[C@H]3CC[C@]2(C)[C@H]1O,6.3%,
Nc1nc(=S)[nH][nH]1,1.07%,
CCc1ccc(C(=O)NN(C(=O)c2cc(C)cc(C)c2)C(C)(C)C)cc1,8.8%,
Sc1ccccc1Cl,3.9%,

Compound,"activity change, negative = cytotoxicity",Potency
Cc1cc(=O)[nH]o1,4.78% [at 81.1 µM],
Clc1cccc(SC2CCNCC2)n1,5.98%,
CCOS(C)(=O)=O,-3% [at 81.1 µM],
O=C(Nc1ccccc1)Nc1cnns1,-4.6%,
c1ccoc1,-3.19%,
CC/C(=N\OC/C=C/Cl)C1=C(O)CC(C2CCOCC2)CC1=O (stereo not given),0.813%,
c1ccc(C2CC2)c(OCC2=NCCN2)c1,-9.58%,
O=C1C(Cl)C(CCl)CN1c1cccc(C(F)(F)F)c1 (stereo not given),-0.691%,
Clc1cc(C(Cl)(Cl)Cl)cnc1Cl,,49 µM (active)
CNC(C)Cc1ccccc1OC (stereo not given),19.9%,
CCOP(=S)(OCC)Oc1cc(Cl)c(Br)cc1Cl,-5.35%,
COP(=S)(Oc1cc(Cl)c(Br)cc1Cl)c1ccccc1 (stereo not given),-15.3%,
O=C1NCN(c2ccccc2)C12CCN(CCCOc1ccc(F)cc1)CC2,10.9%,
C/C=C/C=O,7.61%,
CCCN(CCC)c1c([N+](=O)[O-])cc(S(C)(=O)=O)cc1[N+](=O)[O-],-10.5%,
Cc1c(F)c(F)c(COC(=O)C2C(/C=C(\Cl)C(F)(F)F)C2(C)C)c(F)c1F (stereo not given),-1.52%,
ClCC(Br)CBr (stereo not given),26.6%,
COCCOCCO,3.22% [at 81.1 µM],
Brc1ccccc1,-0.267%,
CC(Cl)Cl,-2.72%,
